Results taken from PubChem BioAssay (NCATS).
Records with an inconclusive call do not appear. Activity calls are given as the source filed them. Calls follow the shape of the dose curve; as a rule, active = well fitted inhibition curve with a large enough effect; inconclusive = small, poorly fitted or top-dose-only effect; inactive = flat fitted curve, though single readings scatter.

What follows are compounds tested on HEK293T (assay: qHTS assay to identify novel small-molecules to repurpose for Merkel cell carcinoma treatment (AID 1296009; also: nearly all actives have a fitted effect of over 60% in size)). Conditions: MCC and control cell lines, CellTiter-Glo viability, 72 h; series mostly up to 44.8 µM.
How it was run: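 Cells exposed to NPC (8-point) and MIPE (11-point) compound dilutions for 72 hr at 37 degree celsius; viability read by CellTiter-Glo luminescence, normalized to no-cell and DMSO in-plate controls.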

| Structure (SMILES) | outcome |
| --- | --- |
| CC(=O)OCC(=O)O[C@@H]1[C@H]2[C@@H](OC(=O)c3ccccc3)[C@@H](C)C[C@]2(O)[C@H](OC(C)=O)C2(C)[C@H]3CC(C)(C)C(=O)[C@@H]3CC1(OC(C)=O)[C@@H]2OC(C)=O (some centres undefined) | inactive [at 17.4 µM] |
| CC1(O)CCC2C(C(=O)O)=COC(OC3OC(CO)C(O)C(O)C3OC(=O)/C=C/c3ccc(O)cc3)C21 (centres undefined) | inactive [at 17.4 µM] |
| CC(=O)NC(CCC(=O)O)C(=O)NCCc1ccc(O)cc1 (centres undefined) | inactive |
| COC(=O)C1C(c2ccc(O)cc2)C(C(=O)OC)C1c1ccc(O)cc1 (centres undefined) | inactive |
| C=C(C)C(=O)O[C@H]1C[C@@](C)(OC(C)=O)[C@@]2(O)CC[C@@](C)(O)[C@H](OC(C)=O)[C@@]23OC(=O)C(COC)=C13 | inactive [at 17.4 µM] |
| CC1(C)CC(=O)N(CCCCN2CCN(c3ncccn3)CC2)C(=O)C1 | inactive |
| COc1ccc2c(c1)OC[C@]1(O)c3cc4c(cc3O[C@H]21)OCO4 | inactive |
| CC(CCC1(O)OC2CC3C4CCC5CC(O[C@@H]6O[C@H](CO)[C@@H](O)[C@H](O)[C@H]6O[C@@H]6OC[C@@H](O)[C@H](O)[C@H]6O)C(O)CC5(C)C4CCC3(C)C2C1C)CO[C@@H]1O[C@H](CO)[C@@H](O)[C@H](O)[C@H]1O (some centres undefined) | inactive [at 9.27 µM] |
| COc1cc(CCc2ccccc2)c(C(=O)O)c2c1CC(C(C)(C)O)O2 (centres undefined) | inactive |
| CCCC1=CC2=C(CO1)C(=O)C(C)(OC(=O)c1c(C)cc(OC)cc1O)C(O)C2 (centres undefined) | inactive [at 17.4 µM] |
| C[C@@H]1O[C@@H](O[C@@H]2[C@@H](O)[C@H](O[C@@H]3[C@@H](O)[C@@H](O)[C@H](O[C@H]4[C@H](OC(=O)[C@]56CCC(C)(C)C[C@H]5C5=CCC7[C@@]8(C)C[C@H](O)[C@H](O[C@@H]9O[C@@H](C)[C@H](O)[C@@H](O)[C@H]9O)[C@@](C)(CO)C8CC[C@@]7(C)[C@]5(C)C[C@H]6O)O[C@H](C)[C@H](O)[C@@H]4O)O[C@H]3C)OC[C@H]2O)[C@H](O)[C@H](O)[C@H]1O (some centres undefined) | inactive [at 9.27 µM] |
| CCS(=O)(=O)N1CCC([C@@H](C)n2c(C)c(C(=O)NCc3c(OC)cc(C)[nH]c3=O)c3ccccc32)CC1 | inactive |
| C/C=C1\[C@H](O[C@@H]2O[C@H](CO)[C@@H](O)[C@H](O)[C@H]2O)OC=C(C(=O)OC)[C@H]1CC(=O)OC | inactive [at 17.4 µM] |
| O=C(O[C@H]1[C@@H]2C[C@@H]3OC[C@@](O)([C@H]2[C@H](O[C@@H]2O[C@H](CO)[C@@H](O)[C@H](O)[C@H]2O)O3)[C@@H]1O)c1ccccc1 | inactive [at 17.4 µM] |
| CC1CCC2C(C)(C)C(O)CCC2(C)C12Cc1c(O)cc3c(c1O2)C(N)=NC3 (centres undefined) | inactive |
| C=CC(C)(C)O[C@@H]1O[C@H](CO[C@@H]2OC[C@](O)(CO)[C@H]2O)[C@@H](O)[C@H](O)[C@H]1O | inactive |
| CCCC(N[C@@H](C)C(=O)N1[C@H](C(=O)O)C[C@@H]2CCCC[C@@H]21)C(=O)OCC (some centres undefined) | inactive |
| O=C(O)c1ccc(CCCc2ccc(OCCc3ccc(F)cc3)cc2)o1 | inactive |
| Cc1[nH]cnc1C1CCN(c2nc3cccc4c3n2CCC4=O)CC1 | inactive |
| C[C@@H]1O[C@@H](O[C@@H]2[C@@H](O)[C@H](O[C@@H]3[C@@H](O)[C@@H](O)[C@H](O[C@H]4[C@H](OC(=O)[C@]56CCC(C)(C)C[C@H]5C5=CCC7[C@@]8(C)C[C@H](O)[C@H](O[C@@H]9O[C@H](C(=O)O)[C@@H](O)[C@H](O)[C@H]9O)[C@@](C)(CO)C8[C@H](O)C[C@@]7(C)[C@]5(C)CC6)OC[C@H](O)[C@@H]4O)O[C@H]3C)OC[C@H]2O)[C@H](O)[C@H](O)[C@H]1O (some centres undefined) | inactive [at 9.27 µM] |

| Structure (SMILES) | outcome |
| --- | --- |
| CC1(C)CC2C(O)C3=C(CC(C)(O)C2C1)C(=O)OC3O (centres undefined) | inactive |
| CC(C)=CC/C=C(/C)[C@H]1CC[C@]2(C)[C@@H]1[C@H](O)CC1[C@@]3(C)CC[C@H](O)C(C)(C)[C@@H]3[C@@H](O[C@@H]3O[C@H](CO)[C@@H](O)[C@H](O)[C@H]3O[C@@H]3O[C@@H](C)[C@H](O)[C@@H](O)[C@H]3O)C[C@]12C (some centres undefined) | inactive [at 17.4 µM] |
| O=C(/C=C/c1ccc(O)cc1)OCC1=C[C@@H](O)[C@@H]2C=CO[C@@H](O[C@@H]3O[C@H](CO)[C@@H](O)[C@H](O)[C@H]3O)[C@H]12 | inactive [at 17.4 µM] |
| O=C(O[C@H]1[C@@H]2C=CO[C@@H](O[C@@H]3O[C@H](CO)[C@@H](O)[C@H](O)[C@H]3O)[C@@H]2[C@@]2(CO)O[C@@H]12)c1ccc(O)c(O)c1 | inactive [at 17.4 µM] |
| O=C(O)C[C@H]1CCC(=O)[C@@H]1C/C=C\CCOC1OC(CO)C(O)C(O)C1O (some centres undefined) | inactive |
| CC(=O)OC1C(O)C(C)=C(CCC(C)CC(=O)O)C2(C)CCCC(C)(C)C12 (centres undefined) | inactive |
| Cc1ncc([N+](=O)[O-])n1CC(O)CN1CCOCC1 (centres undefined) | inactive |
| COc1cc2c(cc1O)C1(Cc3ccc4c(c3C1=O)OCO4)N(C)CC2 (centres undefined) | inactive |
| COC(=O)[C@H](CC1C=NC=N1)NCC12CC3CC(CC(C3)C1)C2 (some centres undefined) | inactive |
| CCOC(=O)c1ccc(N(C)c2csc(-c3ccccc3)n2)cc1 | inactive |
| C/C1=C\C[C@H](O[C@@H]2O[C@H](CO)[C@@H](O)[C@H](O)[C@H]2O)/C(C)=C/[C@H]2OC(=O)[C@H](C)[C@@H]2CC1 | inactive [at 17.4 µM] |
| COc1ccc(C(=O)O[C@H]2CC(C)=CC[C@@]3(C)[C@@H](OC(C)=O)C[C@@](O)(C(C)C)[C@H]23)cc1 | inactive [at 17.4 µM] |
| CC/C=C\C[C@H]1C(=O)C=C[C@@H]1CCCCCCCC(=O)O | inactive |
| CC1CC(=O)C2=C(O1)OC1(C)CCC3C(C)(C)C=CC(=O)C3(C)C1C2 (centres undefined) | inactive |
| CC1(CO)CC2C(O)C(=O)C3(CO)CC3(C)C2C1 (centres undefined) | inactive |
| CCn1nnnc1NCc1ccc(C(C)C)cc1 | inactive |
| CCNC(=O)CCC/C=C\C[C@@H]1[C@@H](/C=C/C(O)CCc2ccccc2)[C@@H](O)C[C@@H]1O (some centres undefined) | inactive |
| CN[C@@H]1[C@@H](O)[C@@H](O[C@@H]2[C@@H](O)[C@H](O[C@H]3O[C@H](CN)[C@@H](O)[C@H](O)[C@H]3O)[C@@H](N)C[C@H]2NC(=O)[C@@H](O)CN)OC[C@]1(C)O | inactive |
| CC1(C)OC(=O)C(OCC2CC2)=C1c1ccc(S(C)(=O)=O)cc1 | inactive |
